# According to PubChem BioAssay AID1159580 (chemical genetic matrix, 2015):
# About 2,000 (36%) of roughly 5,500 compounds were called active. Inconclusive results (about 18%) are left out. The list shows a part of the results. A number with no mark means an inactive call. Cut-off read from the data, not from the text of the source: active = normalized growth mostly below about 0.91 (no sharp cut-off); inconclusive = no clear call, values can overlap the other calls; inactive = mostly above about 0.92.
# Assay: chemical genetic growth profiling, strain panel (AID 1159580);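 note: tested at 20 µM; growth read once vehicle control cultures reached saturation at 30 °C; 1 = growth at the plate median or of vehicle wells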
# Settings: growth OD
smiles,measurement,setting,value
COc1cc(O)c2c(=O)c(O)c(-c3ccc(O)c(O)c3)oc2c1,normalized growth,"S. cerevisiae deletion strains, locus YJR075W, strain HOC1, stronger effect = lower value",0.987
same,normalized growth,"S. cerevisiae deletion strains, locus YKL009W, strain mrt4, stronger effect = lower value",1.02
same,normalized growth,"S. cerevisiae deletion strains, locus YKL068W, stronger effect = lower value",1
same,normalized growth,"S. cerevisiae deletion strains, locus YKL085W, strain MDH1 (second series), stronger effect = lower value",0.994
same,normalized growth,"S. cerevisiae deletion strains, locus YKL085W, strain MDH1, stronger effect = lower value",0.994
same,normalized growth,"S. cerevisiae deletion strains, locus YKL160W, strain elf1, stronger effect = lower value",0.84 (active)
same,normalized growth,"S. cerevisiae deletion strains, locus YKL190W, strain CNB1, stronger effect = lower value",0.997
same,normalized growth,"S. cerevisiae deletion strains, locus YKR001C, strain vps1, stronger effect = lower value",0.996
same,normalized growth,"S. cerevisiae deletion strains, locus YKR026C, strain gcn3, stronger effect = lower value",0.945
same,normalized growth,"S. cerevisiae deletion strains, locus YKR091W, strain srl3, stronger effect = lower value",0.961
same,normalized growth,"S. cerevisiae deletion strains, locus YLL001W, strain dnm1, stronger effect = lower value",0.782 (active)
same,normalized growth,"S. cerevisiae deletion strains, locus YLL026W, stronger effect = lower value",0.934
same,normalized growth,"S. cerevisiae deletion strains, locus YLL041C, strain sdh2, stronger effect = lower value",0.928
same,normalized growth,"S. cerevisiae deletion strains, locus YLR027C, strain aat2, stronger effect = lower value",0.843 (active)
same,normalized growth,"S. cerevisiae deletion strains, locus YLR039C, strain RIC1, stronger effect = lower value",0.785
same,normalized growth,"S. cerevisiae deletion strains, locus YLR058C, strain SHM2, stronger effect = lower value",0.827 (active)
same,normalized growth,"S. cerevisiae deletion strains, locus YLR102C, strain apc9, stronger effect = lower value",1.02
same,normalized growth,"S. cerevisiae deletion strains, locus YLR221C, strain rsa3, stronger effect = lower value",0.779 (active)
same,normalized growth,"S. cerevisiae deletion strains, locus YLR258W, strain gsy2, stronger effect = lower value",0.854 (active)
same,normalized growth,"S. cerevisiae deletion strains, locus YLR262C, strain YPT6 (second series), stronger effect = lower value",0.565 (active)
same,normalized growth,"S. cerevisiae deletion strains, locus YLR262C, strain YPT6, stronger effect = lower value",0.91
same,normalized growth,"S. cerevisiae deletion strains, locus YLR268W, strain sec22, stronger effect = lower value",0.968
same,normalized growth,"S. cerevisiae deletion strains, locus YLR320W, strain mms22, stronger effect = lower value",0.758 (active)
same,normalized growth,"S. cerevisiae deletion strains, locus YLR330W, strain CHS5, stronger effect = lower value",0.99
same,normalized growth,"S. cerevisiae deletion strains, locus YLR342W, strain FKS1 (second series), stronger effect = lower value",0.898
same,normalized growth,"S. cerevisiae deletion strains, locus YLR342W, strain FKS1, stronger effect = lower value",0.643 (active)
same,normalized growth,"S. cerevisiae deletion strains, locus YLR357W, strain rsc2, stronger effect = lower value",0.678 (active)
same,normalized growth,"S. cerevisiae deletion strains, locus YLR370C, strain arc18, stronger effect = lower value",0.813 (active)
same,normalized growth,"S. cerevisiae deletion strains, locus YLR371W, strain rom2, stronger effect = lower value",0.962
same,normalized growth,"S. cerevisiae deletion strains, locus YLR384C, strain iki3, stronger effect = lower value",0.936
same,normalized growth,"S. cerevisiae deletion strains, locus YLR418C, strain cdc73, stronger effect = lower value",0.957
same,normalized growth,"S. cerevisiae deletion strains, locus YML016C, strain PPZ1, stronger effect = lower value",0.915 (active)
same,normalized growth,"S. cerevisiae deletion strains, locus YML032C, strain rad52, stronger effect = lower value",1.02
same,normalized growth,"S. cerevisiae deletion strains, locus YML120C, strain ndi1, stronger effect = lower value",0.879 (active)
same,normalized growth,"S. cerevisiae deletion strains, locus YML124C, strain tub3, stronger effect = lower value",1.02
same,normalized growth,"S. cerevisiae deletion strains, locus YMR058W, strain fet3, stronger effect = lower value",0.247 (active)
same,normalized growth,"S. cerevisiae deletion strains, locus YMR078C, strain ctf18, stronger effect = lower value",1.02
same,normalized growth,"S. cerevisiae deletion strains, locus YMR125W, strain sto1, stronger effect = lower value",1
same,normalized growth,"S. cerevisiae deletion strains, locus YMR129W, stronger effect = lower value",0.927
same,normalized growth,"S. cerevisiae deletion strains, locus YMR205C, strain PFK2, stronger effect = lower value",0.658 (active)
same,normalized growth,"S. cerevisiae deletion strains, locus YMR223W, strain ubp8, stronger effect = lower value",1
same,normalized growth,"S. cerevisiae deletion strains, locus YMR231W, strain pep5, stronger effect = lower value",0.874 (active)
same,normalized growth,"S. cerevisiae deletion strains, locus YMR307W, strain GAS1, stronger effect = lower value",0.768
same,normalized growth,"S. cerevisiae deletion strains, locus YNL067W, strain RPL9B, stronger effect = lower value",0.953
same,normalized growth,"S. cerevisiae deletion strains, locus YNL071W, strain lat1, stronger effect = lower value",0.919
same,normalized growth,"S. cerevisiae deletion strains, locus YNL128W, strain TEP1, stronger effect = lower value",0.935
same,normalized growth,"S. cerevisiae deletion strains, locus YNL209W, strain ssb2, stronger effect = lower value",0.452 (active)
same,normalized growth,"S. cerevisiae deletion strains, locus YNL233W, strain BNI4, stronger effect = lower value",0.894
same,normalized growth,"S. cerevisiae deletion strains, locus YNL248C, strain rpa49, stronger effect = lower value",0.889
same,normalized growth,"S. cerevisiae deletion strains, locus YNL250W, strain rad50, stronger effect = lower value",0.986
same,normalized growth,"S. cerevisiae deletion strains, locus YNL271C, strain bni1, stronger effect = lower value",0.998
same,normalized growth,"S. cerevisiae deletion strains, locus YNL298W, strain CLA4, stronger effect = lower value",1.01
same,normalized growth,"S. cerevisiae deletion strains, locus YNL307C, strain MCK1, stronger effect = lower value",1.02
same,normalized growth,"S. cerevisiae deletion strains, locus YNL322C, strain KRE1 (second series), stronger effect = lower value",0.967
same,normalized growth,"S. cerevisiae deletion strains, locus YNL322C, strain KRE1, stronger effect = lower value",0.952
same,normalized growth,"S. cerevisiae deletion strains, locus YNR049C, strain mso1, stronger effect = lower value",0.947
same,normalized growth,"S. cerevisiae deletion strains, locus YNR052C, strain pop2, stronger effect = lower value",0.991
same,normalized growth,"S. cerevisiae deletion strains, locus YOL006C, strain TOP1, stronger effect = lower value",0.624
same,normalized growth,"S. cerevisiae deletion strains, locus YOL012C, strain htz1",0.669
same,normalized growth,"S. cerevisiae deletion strains, locus YOL147C, strain pex11, stronger effect = lower value",1.01
same,normalized growth,"S. cerevisiae deletion strains, locus YOR001W, strain rrp6, stronger effect = lower value",0.845 (active)
same,normalized growth,"S. cerevisiae deletion strains, locus YOR061W, strain CKA2, stronger effect = lower value",0.934
same,normalized growth,"S. cerevisiae deletion strains, locus YOR069W, strain VPS5, stronger effect = lower value",0.966
same,normalized growth,"S. cerevisiae deletion strains, locus YOR070C, strain gyp1, stronger effect = lower value",0.878 (active)
same,normalized growth,"S. cerevisiae deletion strains, locus YOR080W, strain dia2, stronger effect = lower value",0.813 (active)
same,normalized growth,"S. cerevisiae deletion strains, locus YOR083W, strain WHI5, stronger effect = lower value",0.749 (active)
same,normalized growth,"S. cerevisiae deletion strains, locus YOR106W, strain vam3, stronger effect = lower value",0.407 (active)
same,normalized growth,"S. cerevisiae deletion strains, locus YOR136W, strain idh2, stronger effect = lower value",1.01
same,normalized growth,"S. cerevisiae deletion strains, locus YOR144C, strain elg1, stronger effect = lower value",1.02
same,normalized growth,"S. cerevisiae deletion strains, locus YOR184W, strain ser1, stronger effect = lower value",0.993
same,normalized growth,"S. cerevisiae deletion strains, locus YOR265W, strain rbl2, stronger effect = lower value",0.883 (active)
same,normalized growth,"S. cerevisiae deletion strains, locus YOR270C, strain vph1, stronger effect = lower value",0.484 (active)
same,normalized growth,"S. cerevisiae deletion strains, locus YOR290C, strain snf2, stronger effect = lower value",0.701 (active)
same,normalized growth,"S. cerevisiae deletion strains, locus YOR316C, strain cot1, stronger effect = lower value",1.05
same,normalized growth,"S. cerevisiae deletion strains, locus YPL051W, strain arl3, stronger effect = lower value",0.521 (active)
same,normalized growth,"S. cerevisiae deletion strains, locus YPL078C, strain atp4, stronger effect = lower value",0.796 (active)
same,normalized growth,"S. cerevisiae deletion strains, locus YPL106C, strain sse1, stronger effect = lower value",0.77 (active)
same,normalized growth,"S. cerevisiae deletion strains, locus YPL240C, strain hsp82, stronger effect = lower value",0.83 (active)
same,normalized growth,"S. cerevisiae deletion strains, locus YPL241C, strain CIN2, stronger effect = lower value",0.989
same,normalized growth,"S. cerevisiae deletion strains, locus YPR119W, strain clb2, stronger effect = lower value",1.03
same,normalized growth,"S. cerevisiae deletion strains, locus YPR141C, strain kar3, stronger effect = lower value",0.997
same,normalized growth,"S. cerevisiae deletion strains, locus YPR163C, strain tif3, stronger effect = lower value",1.01
same,normalized growth,"S. cerevisiae deletion strains, locus YPR167C, strain met16, stronger effect = lower value",1
same,normalized growth,"S. cerevisiae deletion strains, strain wtn01, stronger effect = lower value",0.996
same,normalized growth,"S. cerevisiae strains, strain wild type, stronger effect = lower value",0.929
